# Shown is part of a subset that was picked to be rich in the strongest signals.
# B1: Mnn9-2N3 (Aspergillus fumigatus) (protein)
# chain: MAVARRMRRTNPITLLLAAILAIGFFIFVLSPSTTSASPVKAGSASSSSTSQQRREDNAAENPLSPPTKPFFKSQPVRHDGQQAPPPVVQYNLNQLSSTSTSAANGERILILTPMARFVPEYWDNVVKLTYPHELISIGFIIPKNKEGNAALAALEAAIAKTQSGPIDKRFASISILRQDFEPPLQSQDEKERHKISNQKARRESMSRARNSLLFTTLGPATAWVLWLDADIVETPPTLIQDLTAHDHPVLVPNCYQRYYNSEKKKMDVRPYDYNSWIDSSTAQSMAAEMGPDEILLEGYAEMPTYRTLMAHLADTANPNPKKVIELDGVGGTALMVKAEVHRDGAMFPAFPFYHLVETEGFAKMAKRLGYSVYGLPDYFVSRNFFFFFFFFFFG
# How the values were obtained:
# Experiment in all cases: glycan array binding signal (z-score within array); higher = stronger binding
# Conditions in all cases: glycan notation: IUPAC condensed, linker removed
# [1] = target: Fuc(a1-2)Gal(b1-3)GalNAc(b1-3)Gal(a1-4)Gal(b1-4)Glc
# Summary of the method: (§1)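 The binding signal is a Z-score computed within each array. Data were drawn from 3228 arrays in the Consortium for Functional Glycomics database, restricted to those with a known protein sequence. Scores were averaged over arrays of the same protein sequence at different concentrations or buffers, and over linkers, and negative values can be taken as non-binding.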
# [2] = target: Fuc(a1-2)Gal(b1-4)GlcNAc(b1-2)Man
# Summary of the method: as §1
# [3] = target: Fuc(a1-2)Gal(b1-4)[Fuc(a1-3)]GlcNAc(b1-2)Man(a1-3)[Fuc(a1-2)Gal(b1-4)[Fuc(a1-3)]GlcNAc(b1-2)Man(a1-6)]Man(b1-4)GlcNAc(b1-4)[Fuc(a1-6)]GlcNAc
# Summary of the method: as §1
# [4] = target: Fuc(a1-2)Gal3S(b1-4)GlcNAc
# Summary of the method: as §1
# [5] = target: Fuc(a1-2)[Gal(a1-3)]Gal(b1-4)[Fuc(a1-3)]GlcNAc
# Summary of the method: as §1
# [6] = target: Fuc(a1-2)[GalNAc(a1-3)]Gal(b1-3)GlcNAc
# Summary of the method: as §1
# [7] = target: Fuc(a1-2)[GalNAc(a1-3)]Gal(b1-4)GlcNAc
# Summary of the method: as §1
# [8] = target: Fuc(a1-2)[GalNAc(a1-3)]Gal(b1-4)GlcNAc(b1-2)Man(a1-3)[Fuc(a1-2)[GalNAc(a1-3)]Gal(b1-4)GlcNAc(b1-2)Man(a1-6)]Man(b1-4)GlcNAc(b1-4)GlcNAc
# Summary of the method: as §1
# [9] = target: Fuc(a1-2)[GalNAc(a1-3)]Gal(b1-4)GlcNAc(b1-3)[Fuc(a1-2)[GalNAc(a1-3)]Gal(b1-4)GlcNAc(b1-6)]GalNAc
# Summary of the method: as §1
# [10] = target: Fuc(a1-2)[GalNAc(a1-3)]Gal(b1-4)GlcNAc(b1-6)GalNAc
# Summary of the method: as §1
# [11] = target: Fuc(a1-3)[Gal3S(b1-4)]GlcNAc6S
# Summary of the method: as §1
# Gal(a1-2)Gal = target: Gal(a1-2)Gal
# Summary of the method: as §1
# Gal(a1-3)Gal = target: Gal(a1-3)Gal
# Summary of the method: as §1
# [12] = target: Gal(a1-3)Gal(b1-3)GlcNAc(b1-3)GalNAc
# Summary of the method: as §1
# [13] = target: Gal(a1-3)Gal(b1-4)[Fuc(a1-3)]GlcNAc(b1-2)Man(a1-3)[Gal(a1-3)Gal(b1-4)[Fuc(a1-3)]GlcNAc(b1-2)Man(a1-6)]Man(b1-4)GlcNAc(b1-4)GlcNAc
# Summary of the method: as §1
# Gal(a1-4)GlcNAc = target: Gal(a1-4)GlcNAc
# Summary of the method: as §1
# [14] = target: Gal(b1-3)GlcNAc(b1-6)[Gal(b1-3)]GalNAc
# Summary of the method: as §1
# [15] = target: Gal(b1-3)[Fuc(a1-4)]GlcNAc(b1-2)Man(a1-3)[Gal(b1-3)[Fuc(a1-4)]GlcNAc(b1-2)Man(a1-6)]Man(b1-4)GlcNAc(b1-4)[Fuc(a1-6)]GlcNAc
# Summary of the method: as §1
# [16] = target: Gal(b1-4)GlcNAc(b1-3)Gal(b1-4)GlcNAc
# Summary of the method: as §1
# [17] = target: Gal(b1-4)GlcNAc(b1-3)Gal(b1-4)GlcNAc(b1-2)Man(a1-3)[Gal(b1-4)GlcNAc(b1-3)Gal(b1-4)GlcNAc(b1-2)Man(a1-6)]Man(b1-4)GlcNAc(b1-4)GlcNAc
# Summary of the method: as §1
# Gal3S(b1-4)Glc = target: Gal3S(b1-4)Glc
# Summary of the method: as §1
# Gal3S(b1-4)Glc6S = target: Gal3S(b1-4)Glc6S
# Summary of the method: as §1
# Gal6P(b1-4)GlcNAc = target: Gal6P(b1-4)GlcNAc
# Summary of the method: as §1
# Gal6S(b1-3)GlcNAc6S = target: Gal6S(b1-3)GlcNAc6S
# Summary of the method: as §1
# GalNAc(b1-4)GlcNAc = target: GalNAc(b1-4)GlcNAc
# Summary of the method: as §1
# GalNAc(b1-6)GalNAc = target: GalNAc(b1-6)GalNAc
# Summary of the method: as §1
# [18] = target: GalNAc3S(b1-4)[Fuc(a1-3)]GlcNAc
# Summary of the method: as §1
# GalNAc6S(b1-4)GlcNAc = target: GalNAc6S(b1-4)GlcNAc
# Summary of the method: as §1
# GlcA(b1-3)Gal = target: GlcA(b1-3)Gal
# Summary of the method: as §1
# [19] = target: GlcNAc(b1-2)[GlcNAc(b1-4)]Man(a1-3)[GlcNAc(b1-4)][GlcNAc(b1-2)[GlcNAc(b1-6)]Man(a1-6)]Man(b1-4)GlcNAc(b1-4)GlcNAc
# Summary of the method: as §1
# Kdn(a2-3)Gal(b1-3)GalNAc = target: Kdn(a2-3)Gal(b1-3)GalNAc
# Summary of the method: as §1
# [20] = target: Man(a1-2)Man(a1-6)[Man(a1-3)]Man(a1-6)[Man(a1-2)Man(a1-2)Man(a1-3)]Man(b1-4)GlcNAc(b1-4)GlcNAc
# Summary of the method: as §1
# [21] = target: Neu5Ac(a2-3)Gal(b1-3)GalNAc6S
# Summary of the method: as §1
# [22] = target: Neu5Ac(a2-3)Gal(b1-3)GlcNAc(b1-3)GalNAc
# Summary of the method: as §1
# [23] = target: Neu5Ac(a2-3)Gal(b1-4)GlcNAc(b1-2)Man(a1-3)[GlcNAc(b1-4)][Neu5Ac(a2-3)Gal(b1-4)GlcNAc(b1-2)Man(a1-6)]Man(b1-4)GlcNAc(b1-4)GlcNAc
# Summary of the method: as §1
# [24] = target: Neu5Ac(a2-3)Gal(b1-4)GlcNAc(b1-2)[Neu5Ac(a2-3)Gal(b1-4)GlcNAc(b1-6)]Man(a1-6)[Neu5Ac(a2-3)Gal(b1-4)GlcNAc(b1-2)Man(a1-3)][GlcNAc(b1-4)]Man(b1-4)GlcNAc(b1-4)GlcNAc
# Summary of the method: as §1
# [25] = target: Neu5Ac(a2-3)Gal(b1-4)GlcNAc(b1-3)Gal(b1-3)GlcNAc
# Summary of the method: as §1
# [26] = target: Neu5Ac(a2-3)[GalNAc(b1-4)]Gal(b1-4)GlcNAc(b1-3)GalNAc
# Summary of the method: as §1
# [27] = target: Neu5Ac(a2-6)Gal(b1-4)GlcNAc(b1-2)Man(a1-3)[GlcNAc(b1-2)Man(a1-6)]Man(b1-4)GlcNAc(b1-4)GlcNAc
# Summary of the method: as §1
# [28] = target: Neu5Ac(a2-6)Gal(b1-4)GlcNAc(b1-2)Man(a1-3)[Neu5Ac(a2-6)Gal(b1-4)GlcNAc(b1-2)Man(a1-6)]Man(b1-4)GlcNAc(b1-4)[Fuc(a1-6)]GlcNAc
# Summary of the method: as §1
# Neu5Ac(a2-6)GalNAc = target: Neu5Ac(a2-6)GalNAc
# Summary of the method: as §1
# [29] = target: Neu5Ac(a2-8)Neu5Ac(a2-3)Gal(b1-4)Glc
# Summary of the method: as §1
# Neu5Gc(a2-3)Gal(b1-4)Glc = target: Neu5Gc(a2-3)Gal(b1-4)Glc
# Summary of the method: as §1
binder,measurement,setting,value
B1,glycan array binding signal (z-score),[1],-0.365
same,glycan array binding signal (z-score),[2],-1.25
same,glycan array binding signal (z-score),[3],3.21
same,glycan array binding signal (z-score),[4],1.83
same,glycan array binding signal (z-score),[5],-0.761
same,glycan array binding signal (z-score),[6],-1.58
same,glycan array binding signal (z-score),[7],0.402
same,glycan array binding signal (z-score),[8],0.31
same,glycan array binding signal (z-score),[9],-0.67
same,glycan array binding signal (z-score),[10],2.39
same,glycan array binding signal (z-score),[11],3.29
same,glycan array binding signal (z-score),Gal(a1-2)Gal,3.25
same,glycan array binding signal (z-score),Gal(a1-3)Gal,-0.434
same,glycan array binding signal (z-score),[12],-0.015
same,glycan array binding signal (z-score),[13],2.41
same,glycan array binding signal (z-score),Gal(a1-4)GlcNAc,2.75
same,glycan array binding signal (z-score),[14],-0.321
same,glycan array binding signal (z-score),[15],-0.841
same,glycan array binding signal (z-score),[16],-0.099
same,glycan array binding signal (z-score),[17],3.03
same,glycan array binding signal (z-score),Gal3S(b1-4)Glc,3.44
same,glycan array binding signal (z-score),Gal3S(b1-4)Glc6S,1.42
same,glycan array binding signal (z-score),Gal6P(b1-4)GlcNAc,2.57
same,glycan array binding signal (z-score),Gal6S(b1-3)GlcNAc6S,2.52
same,glycan array binding signal (z-score),GalNAc(b1-4)GlcNAc,-0.366
same,glycan array binding signal (z-score),GalNAc(b1-6)GalNAc,-0.275
same,glycan array binding signal (z-score),[18],-0.385
same,glycan array binding signal (z-score),GalNAc6S(b1-4)GlcNAc,-0.802
same,glycan array binding signal (z-score),GlcA(b1-3)Gal,0.326
same,glycan array binding signal (z-score),[19],-0.559
same,glycan array binding signal (z-score),Kdn(a2-3)Gal(b1-3)GalNAc,-2.43
same,glycan array binding signal (z-score),[20],-0.789
same,glycan array binding signal (z-score),[21],2.97
same,glycan array binding signal (z-score),[22],-0.456
same,glycan array binding signal (z-score),[23],-1.34
same,glycan array binding signal (z-score),[24],-0.217
same,glycan array binding signal (z-score),[25],0.123
same,glycan array binding signal (z-score),[26],-2.19
same,glycan array binding signal (z-score),[27],-1.47
same,glycan array binding signal (z-score),[28],0.808
same,glycan array binding signal (z-score),Neu5Ac(a2-6)GalNAc,2.59
same,glycan array binding signal (z-score),[29],2.12
same,glycan array binding signal (z-score),Neu5Gc(a2-3)Gal(b1-4)Glc,-0.055

# From the supplement of paper PMC8728848
